Data as given in ChEMBL document CHEMBL2218924, “A broad activity screen in support of a chemogenomic map for kinase signalling research and drug discovery” (Biochem J, 2013).

Tests used:
[1] = molecular target: Vascular endothelial growth factor receptor 3 (Homo sapiens) (UniProt P35916); conditions: at 10 µM
[2] = molecular target: Macrophage colony-stimulating factor 1 receptor (Homo sapiens) (UniProt P07333); conditions: at 1 µM
[3] = molecular target: Macrophage colony-stimulating factor 1 receptor (Homo sapiens) (UniProt P07333); conditions: at 10 µM
[4] = molecular target: Tyrosine-protein kinase Fyn (Homo sapiens) (UniProt P06241); conditions: at 1 µM
[5] = molecular target: Tyrosine-protein kinase Fyn (Homo sapiens) (UniProt P06241); conditions: at 10 µM
[6] = molecular target: T1, Mitogen-activated protein kinase kinase kinase kinase 2 (Homo sapiens) (UniProt Q12851); conditions: at 1 µM
T1 sequence (whole entry): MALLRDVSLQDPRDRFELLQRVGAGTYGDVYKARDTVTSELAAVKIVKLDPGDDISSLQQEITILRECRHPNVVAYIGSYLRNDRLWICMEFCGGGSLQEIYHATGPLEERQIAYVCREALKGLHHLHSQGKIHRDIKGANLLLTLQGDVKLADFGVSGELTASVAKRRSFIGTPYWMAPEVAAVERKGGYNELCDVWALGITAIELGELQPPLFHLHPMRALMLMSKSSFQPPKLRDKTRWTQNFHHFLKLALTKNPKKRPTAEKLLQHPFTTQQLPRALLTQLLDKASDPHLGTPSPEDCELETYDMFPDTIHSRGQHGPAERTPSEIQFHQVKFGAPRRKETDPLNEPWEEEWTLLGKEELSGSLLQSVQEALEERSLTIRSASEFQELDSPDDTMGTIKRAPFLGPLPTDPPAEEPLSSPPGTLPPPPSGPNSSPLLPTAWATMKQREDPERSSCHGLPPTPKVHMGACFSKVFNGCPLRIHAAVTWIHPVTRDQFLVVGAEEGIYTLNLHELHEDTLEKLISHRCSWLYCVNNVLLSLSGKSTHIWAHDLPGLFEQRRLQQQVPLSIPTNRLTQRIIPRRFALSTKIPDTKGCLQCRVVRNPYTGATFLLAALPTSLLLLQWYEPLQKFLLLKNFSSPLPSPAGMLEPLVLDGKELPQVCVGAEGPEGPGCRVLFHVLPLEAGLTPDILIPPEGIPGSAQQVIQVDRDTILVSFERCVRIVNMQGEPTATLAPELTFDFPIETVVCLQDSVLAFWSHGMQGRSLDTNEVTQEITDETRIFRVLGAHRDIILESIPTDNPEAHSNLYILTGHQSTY

[7] = molecular target: T1, Mitogen-activated protein kinase kinase kinase kinase 2 (Homo sapiens); conditions: at 10 µM
[8] = molecular target: G protein-coupled receptor kinase 5 (Homo sapiens) (UniProt P34947); conditions: at 10 µM
[9] = molecular target: G protein-coupled receptor kinase 6 (Homo sapiens) (UniProt P43250); conditions: at 10 µM
[10] = molecular target: T2, Rhodopsin kinase GRK7 (Homo sapiens) (UniProt Q8WTQ7); conditions: at 1 µM
T2 sequence (whole entry): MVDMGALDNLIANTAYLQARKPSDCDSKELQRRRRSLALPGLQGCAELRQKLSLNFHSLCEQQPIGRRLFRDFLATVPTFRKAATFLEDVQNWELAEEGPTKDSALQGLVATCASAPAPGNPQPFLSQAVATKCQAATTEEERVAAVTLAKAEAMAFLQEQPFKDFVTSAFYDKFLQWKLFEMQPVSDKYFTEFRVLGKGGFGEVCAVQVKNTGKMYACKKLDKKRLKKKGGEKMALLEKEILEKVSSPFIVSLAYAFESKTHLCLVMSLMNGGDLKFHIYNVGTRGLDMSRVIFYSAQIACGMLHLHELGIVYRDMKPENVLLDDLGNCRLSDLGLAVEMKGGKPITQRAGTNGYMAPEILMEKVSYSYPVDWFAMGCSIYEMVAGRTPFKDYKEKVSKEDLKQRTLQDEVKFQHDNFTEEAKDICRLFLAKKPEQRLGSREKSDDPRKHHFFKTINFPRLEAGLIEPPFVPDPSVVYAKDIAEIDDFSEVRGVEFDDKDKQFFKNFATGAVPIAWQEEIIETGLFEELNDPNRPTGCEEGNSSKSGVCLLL

Vascular endothelial growth factor receptor 3 (Homo sapiens), sequence (P35916 whole entry): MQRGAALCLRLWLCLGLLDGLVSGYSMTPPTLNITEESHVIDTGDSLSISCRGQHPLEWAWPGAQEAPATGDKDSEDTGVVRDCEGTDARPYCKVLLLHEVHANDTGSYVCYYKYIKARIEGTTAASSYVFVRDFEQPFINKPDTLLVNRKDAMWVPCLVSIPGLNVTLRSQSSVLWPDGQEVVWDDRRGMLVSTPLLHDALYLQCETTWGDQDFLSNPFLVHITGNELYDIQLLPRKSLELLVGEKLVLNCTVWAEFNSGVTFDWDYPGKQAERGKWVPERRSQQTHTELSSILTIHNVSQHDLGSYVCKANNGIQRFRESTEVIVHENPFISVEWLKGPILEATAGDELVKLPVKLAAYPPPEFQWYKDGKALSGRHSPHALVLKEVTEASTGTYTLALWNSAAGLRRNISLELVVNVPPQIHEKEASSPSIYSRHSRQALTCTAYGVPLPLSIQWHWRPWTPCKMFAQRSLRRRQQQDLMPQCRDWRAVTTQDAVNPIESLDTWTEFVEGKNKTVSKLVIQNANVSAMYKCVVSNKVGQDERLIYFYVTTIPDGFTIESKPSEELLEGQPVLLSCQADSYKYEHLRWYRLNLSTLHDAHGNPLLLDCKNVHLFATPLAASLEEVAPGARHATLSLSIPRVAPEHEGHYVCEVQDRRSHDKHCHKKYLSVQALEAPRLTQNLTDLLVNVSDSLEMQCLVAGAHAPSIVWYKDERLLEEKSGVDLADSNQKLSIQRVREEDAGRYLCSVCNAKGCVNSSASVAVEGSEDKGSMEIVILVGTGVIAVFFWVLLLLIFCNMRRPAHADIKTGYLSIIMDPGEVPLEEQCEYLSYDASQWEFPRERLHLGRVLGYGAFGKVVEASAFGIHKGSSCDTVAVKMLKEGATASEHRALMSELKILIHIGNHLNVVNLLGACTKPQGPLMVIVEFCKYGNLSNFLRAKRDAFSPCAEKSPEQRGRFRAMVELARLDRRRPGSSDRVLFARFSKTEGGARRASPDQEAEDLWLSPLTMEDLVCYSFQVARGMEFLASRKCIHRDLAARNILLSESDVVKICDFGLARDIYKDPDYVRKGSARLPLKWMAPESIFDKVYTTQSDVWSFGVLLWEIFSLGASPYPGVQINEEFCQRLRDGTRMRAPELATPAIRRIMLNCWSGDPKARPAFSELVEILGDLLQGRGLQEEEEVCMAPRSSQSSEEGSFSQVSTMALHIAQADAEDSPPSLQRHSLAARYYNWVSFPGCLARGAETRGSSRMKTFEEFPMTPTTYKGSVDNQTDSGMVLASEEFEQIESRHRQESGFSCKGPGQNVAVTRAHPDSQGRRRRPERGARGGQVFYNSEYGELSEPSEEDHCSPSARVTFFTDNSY
Tyrosine-protein kinase Fyn (Homo sapiens), sequence (P06241 2-537 limits assumed): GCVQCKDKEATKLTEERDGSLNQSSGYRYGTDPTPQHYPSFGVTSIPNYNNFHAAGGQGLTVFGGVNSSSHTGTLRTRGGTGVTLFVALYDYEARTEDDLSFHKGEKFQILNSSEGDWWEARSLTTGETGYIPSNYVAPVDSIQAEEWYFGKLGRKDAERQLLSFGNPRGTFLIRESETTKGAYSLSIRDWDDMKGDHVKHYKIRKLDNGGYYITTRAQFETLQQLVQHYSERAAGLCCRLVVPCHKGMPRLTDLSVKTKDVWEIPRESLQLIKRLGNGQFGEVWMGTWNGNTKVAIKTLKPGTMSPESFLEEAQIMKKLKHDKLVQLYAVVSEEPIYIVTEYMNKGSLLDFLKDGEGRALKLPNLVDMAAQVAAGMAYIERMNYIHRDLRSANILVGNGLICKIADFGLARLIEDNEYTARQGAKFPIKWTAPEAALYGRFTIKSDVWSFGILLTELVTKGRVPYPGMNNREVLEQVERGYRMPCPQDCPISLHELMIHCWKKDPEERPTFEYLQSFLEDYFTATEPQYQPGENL
G protein-coupled receptor kinase 6 (Homo sapiens), sequence (P43250 whole entry, looked up): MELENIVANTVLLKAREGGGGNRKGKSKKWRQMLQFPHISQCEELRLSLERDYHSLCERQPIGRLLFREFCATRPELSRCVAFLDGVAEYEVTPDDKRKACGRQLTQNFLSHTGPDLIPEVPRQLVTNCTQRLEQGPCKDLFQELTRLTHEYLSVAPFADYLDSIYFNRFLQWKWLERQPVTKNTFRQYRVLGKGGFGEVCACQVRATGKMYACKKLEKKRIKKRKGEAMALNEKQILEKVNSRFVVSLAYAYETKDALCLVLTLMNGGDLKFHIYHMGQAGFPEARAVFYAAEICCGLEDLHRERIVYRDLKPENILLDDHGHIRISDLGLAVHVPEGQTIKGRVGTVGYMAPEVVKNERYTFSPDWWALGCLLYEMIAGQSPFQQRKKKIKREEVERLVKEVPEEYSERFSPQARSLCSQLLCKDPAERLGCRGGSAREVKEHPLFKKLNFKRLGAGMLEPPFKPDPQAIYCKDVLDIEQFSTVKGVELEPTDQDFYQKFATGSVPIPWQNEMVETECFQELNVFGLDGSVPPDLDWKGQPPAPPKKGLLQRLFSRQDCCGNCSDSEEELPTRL
G protein-coupled receptor kinase 5 (Homo sapiens), sequence (P34947 whole entry, looked up): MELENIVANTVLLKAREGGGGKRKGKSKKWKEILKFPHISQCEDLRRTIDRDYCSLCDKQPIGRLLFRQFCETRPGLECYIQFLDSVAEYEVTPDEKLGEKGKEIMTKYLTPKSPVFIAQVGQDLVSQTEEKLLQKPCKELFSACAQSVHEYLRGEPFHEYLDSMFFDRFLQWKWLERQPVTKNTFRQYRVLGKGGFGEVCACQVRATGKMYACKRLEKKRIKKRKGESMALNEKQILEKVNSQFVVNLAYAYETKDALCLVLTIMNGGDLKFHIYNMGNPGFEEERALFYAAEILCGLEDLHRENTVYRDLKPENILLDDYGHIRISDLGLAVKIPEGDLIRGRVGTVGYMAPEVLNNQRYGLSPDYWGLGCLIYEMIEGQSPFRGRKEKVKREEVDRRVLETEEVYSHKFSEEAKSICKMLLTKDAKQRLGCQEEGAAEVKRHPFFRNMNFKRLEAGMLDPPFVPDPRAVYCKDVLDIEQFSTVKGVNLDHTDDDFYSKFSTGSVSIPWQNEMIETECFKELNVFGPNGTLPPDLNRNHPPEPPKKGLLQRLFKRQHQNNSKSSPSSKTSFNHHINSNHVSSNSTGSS
Macrophage colony-stimulating factor 1 receptor (Homo sapiens), sequence (P07333 whole entry): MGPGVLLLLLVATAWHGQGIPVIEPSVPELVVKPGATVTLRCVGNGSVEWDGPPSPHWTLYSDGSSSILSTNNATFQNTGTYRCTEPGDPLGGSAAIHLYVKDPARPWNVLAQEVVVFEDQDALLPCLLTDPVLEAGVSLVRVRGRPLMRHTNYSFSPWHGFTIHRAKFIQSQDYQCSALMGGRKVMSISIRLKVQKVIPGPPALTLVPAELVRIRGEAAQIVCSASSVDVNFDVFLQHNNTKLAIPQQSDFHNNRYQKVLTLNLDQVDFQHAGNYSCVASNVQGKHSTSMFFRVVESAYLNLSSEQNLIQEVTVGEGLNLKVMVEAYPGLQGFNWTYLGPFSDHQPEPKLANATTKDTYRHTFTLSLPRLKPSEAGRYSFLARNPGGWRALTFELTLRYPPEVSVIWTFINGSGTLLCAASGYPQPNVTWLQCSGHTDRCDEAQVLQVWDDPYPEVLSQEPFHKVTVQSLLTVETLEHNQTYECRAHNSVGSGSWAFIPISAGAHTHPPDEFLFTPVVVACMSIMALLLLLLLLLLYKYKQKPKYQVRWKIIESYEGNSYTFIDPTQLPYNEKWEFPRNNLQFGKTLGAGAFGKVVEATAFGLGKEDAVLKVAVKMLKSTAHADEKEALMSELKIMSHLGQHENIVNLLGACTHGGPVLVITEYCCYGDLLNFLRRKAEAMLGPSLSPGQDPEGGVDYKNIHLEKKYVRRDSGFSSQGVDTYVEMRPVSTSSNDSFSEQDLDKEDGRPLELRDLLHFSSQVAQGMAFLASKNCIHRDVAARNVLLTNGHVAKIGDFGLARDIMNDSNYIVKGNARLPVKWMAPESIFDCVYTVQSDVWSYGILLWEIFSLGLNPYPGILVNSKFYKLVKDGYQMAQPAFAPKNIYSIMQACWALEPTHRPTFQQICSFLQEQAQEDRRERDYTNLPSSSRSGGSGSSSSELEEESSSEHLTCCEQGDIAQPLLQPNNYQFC

| Compound | residual activity [1] [%] | residual activity [2] [%] | residual activity [3] [%] | residual activity [4] [%] | residual activity [5] [%] | residual activity [6] [%] | residual activity [7] [%] | residual activity [8] [%] | residual activity [9] [%] | residual activity [10] [%] |
| --- | --- | --- | --- | --- | --- | --- | --- | --- | --- | --- |
| CC#CC(=O)Nc1cc2c(Nc3ccc(F)c(Cl)c3)ncnc2cn1 | 93 | 88 | 83 | 96 | 88 | 91 | 84 | 93 | 83 | 98 |
| CC(=O)O/N=C1\C(=C2\C(=O)Nc3cc(Br)ccc32)Nc2ccccc21 | 1 | 33 | 16 | 1 | 0 | 67 | 23 | 94 | 88 | 106 |
| COc1cc2ncnc(Nc3ccc(Oc4ccccc4)cc3)c2cc1OC | 0 | 49 | 53 | 2 | 0 |  |  | 104 | 88 | 103 |
| CO[C@H]1C[C@@H]2CC[C@@H](C)[C@@](O)(O2)C(=O)C(=O)N2CCCC[C@H]2C(=O)O[C@H]([C@H](C)C[C@@H]2CC[C@@H](O)[C@H](OC)C2)CC(=O)[C@H](C)/C=C(\C)[C@@H](O)[C@@H](OC)C(=O)[C@H](C)C[C@H](C)/C=C/C=C/C=C/1C | 106 | 85 | 65 | 88 | 95 | 85 | 79 | 99 | 83 | 94 |
| CN(C)CCCn1cc(C2=C(c3c[nH]c4ccccc34)C(=O)NC2=O)c2ccccc21 |  | 50 | 30 | 102 | 70 | 75 | 22 | 9 | 32 | 58 |
| O=C1NC(=O)c2cc(Nc3ccc(F)cc3)c(Nc3ccc(F)cc3)cc21 | 65 | 75 | 54 | 68 | 50 | 81 | 71 | 90 | 81 | 93 |
| Cn1cc(/C=C2\C(=O)Nc3ccc(S(N)(=O)=O)cc32)c2ccccc21 | 3 | 52 | 12 | 10 | 3 | 7 | 1 | 37 | 89 | 14 |
| O=[N+]([O-])c1ccc(-c2nc(-c3ccc(F)cc3)c(-c3ccncc3)[nH]2)cc1 | 71 | 81 | 54 | 82 | 70 | 99 | 91 | 105 | 94 | 108 |
| Ic1cccc(CSc2nnc(-c3ccncc3)o2)c1 | 15 | 71 | 53 | 71 | 84 | 49 | 35 | 89 | 83 | 88 |
| Nc1ccc2ncnc(NCCc3ccc(Oc4ccccc4)cc3)c2c1 | 6 | 72 |  | 75 | 66 | 72 | 68 | 97 | 95 | 110 |
| O=C(Nc1cccc(Nc2cc(Nc3cccc(C(F)(F)F)c3)ncn2)c1)C1CC1 | 61 | 71 | 37 | 92 | 36 | 100 | 70 | 100 | 97 | 102 |
| COc1cc2ncc(-c3ccccc3)nc2cc1OC | 17 | 30 | 7 |  | 84 | 96 | 90 |  | 91 |  |
| NC(=O)c1ccc2[nH]c(-c3ccc(Oc4ccc(Cl)cc4)cc3)nc2c1 | 22 | 84 | 59 | 78 | 86 | 44 | 10 | 88 | 80 | 89 |
| COc1cc2ncnc(Nc3ccc(NC(=O)c4ccccc4)cc3)c2cc1OC | 14 | 84 | 79 | 100 | 48 |  | 70 | 89 | 94 | 110 |
| O=C1NC(=O)/C(=C/c2ccc3c(c2)OC(F)(F)O3)S1 | 83 | 56 | 72 | 93 | 79 | 106 | 87 | 101 | 87 | 107 |
| COc1ccc(C(=O)Nc2sc3c(c2C(N)=O)CCCC3)cc1OC | 12 | 39 | 43 | 79 | 95 | 81 | 81 | 93 | 84 | 92 |
| CC(=O)c1ccc(N2CCOCC2)cc1O | 88 |  |  | 80 | 96 | 91 | 89 | 86 | 91 | 95 |
| Oc1ccc(Nc2nc(-c3ccc(Cl)cc3)cs2)cc1 | 21 | 72 | 43 | 87 | 68 | 97 | 60 | 100 | 102 | 103 |

| Compound | residual activity [1] [%] | residual activity [2] [%] | residual activity [3] [%] | residual activity [4] [%] | residual activity [5] [%] | residual activity [6] [%] | residual activity [7] [%] | residual activity [8] [%] | residual activity [9] [%] | residual activity [10] [%] |
| --- | --- | --- | --- | --- | --- | --- | --- | --- | --- | --- |
| Oc1c2ccccc2c2c3c(cccc13)N=N2 | 0 | 36 | 9 | 60 | 47 | 16 | 2 | 63 | 81 | 71 |
| N#Cc1cnc2cnc(NCc3cccnc3)cc2c1Nc1ccc(F)c(Cl)c1 | 2 | 58 | 60 | 87 | 74 |  | 3 | 91 |  | 120 |
| C[C@@H](N)[C@H]1CC[C@H](C(=O)Nc2ccncc2)CC1 | 104 | 98 | 110 | 111 | 112 |  | 88 | 90 | 106 | 97 |
| Cc1ccc(NC2=CC(=O)c3sc(C)nc3C2=O)cc1 | 84 | 96 | 79 | 82 | 93 | 86 |  | 99 | 85 | 84 |
| CCN(CC)C(=O)c1ccc(Nc2nc(OCC3CCCCC3)c3nc[nH]c3n2)cc1 | 0 | 1 | 2 | 35 | 5 | 33 | 3 |  |  | 97 |
| O=c1cc(-c2cccc3c2Sc2ccccc2S3)oc(N2CCOCC2)c1 | 69 | 101 | 74 | 91 | 94 | 101 | 101 | 99 | 101 | 96 |
| COc1ccc(CNc2nc(N(CCO)CCO)nc3c2ncn3C(C)C)cc1 | 30 | 91 | 69 | 70 | 90 | 78 | 78 | 93 | 86 | 76 |
| Cc1cccc(-c2[nH]c(C(C)(C)C)nc2-c2ccc3c(c2)OCO3)n1 | 90 |  |  | 105 | 93 | 96 | 83 | 103 | 87 | 97 |
| c1ccc(-c2n[nH]c3c2oc2ccccc23)cc1 | 1 | 6 | 1 | 86 | 51 | 84 | 30 | 94 | 86 | 95 |
| Cn1nc2c3c(cccc31)C(=O)c1ccccc1-2 | 16 | 72 | 51 | 65 | 3 | 60 | 19 | 98 |  | 92 |
| O=C1Nc2ccc(Br)cc2/C1=C\c1cc2c([nH]1)CCCC2 | 1 | 11 | 3 |  |  | 24 | 42 | 100 |  |  |
| N#CC(C#N)=C(N)/C(C#N)=C/c1ccc(O)cc1 | 95 | 79 | 86 |  | 91 | 84 | 61 |  | 95 | 98 |
| Cc1ccc(S(=O)(=O)/C=C/C#N)cc1 | 89 | 84 | 89 | 88 | 100 | 90 | 89 | 101 | 94 | 95 |
| COc1cccc(-c2cc(=O)c3ccccc3o2)c1N | 80 | 114 | 88 | 93 | 39 | 91 | 82 | 102 | 96 | 96 |
| Cc1cc(Nc2nc(-c3ccccc3)nc3ccccc23)n[nH]1 | 1 | 4 | 0 | 2 | -2 | 38 | 6 |  | 65 | 55 |
| O=C(Nc1cccc(Nc2nccc(Nc3cccc(C(F)(F)F)c3)n2)c1)C1CC1 | 6 | 14 | 2 | 47 | 7 | 97 | 32 | 102 | 94 | 104 |
| Nc1cccc(-c2cc3c(Oc4cccc(O)c4)ncnc3[nH]2)c1 | 0 | 3 | -1 | 0 | -2 | 42 | 8 | 93 | 93 | 92 |
| O=Nc1c(-c2c(O)[nH]c3ccccc23)[nH]c2ccccc12 | 1 | 15 | 8 | 5 | 0 | 13 | 1 | 58 | 80 | 73 |
